The list is not random: actives were taken first. Their share in the collection is about 21%.
RORg inh: inhibitors of mouse ROR gamma transcriptional activity. P51450. Drosophila S2 Gal4-RORgamma UAS-luciferase reporter, 20 h. Potency, µM (titrated, usually from 53.6 µM), for inactives: top-dose activity change, negative = inhibition, actives largely listed as inhibitors. hit rate 5.4% among 310,000; further: potency means the concentration at half of the fitted maximal effect; nearly all actives have a fitted effect of over 60% in size
Target sequence (P51450 whole entry, looked up, the tested form may be a part): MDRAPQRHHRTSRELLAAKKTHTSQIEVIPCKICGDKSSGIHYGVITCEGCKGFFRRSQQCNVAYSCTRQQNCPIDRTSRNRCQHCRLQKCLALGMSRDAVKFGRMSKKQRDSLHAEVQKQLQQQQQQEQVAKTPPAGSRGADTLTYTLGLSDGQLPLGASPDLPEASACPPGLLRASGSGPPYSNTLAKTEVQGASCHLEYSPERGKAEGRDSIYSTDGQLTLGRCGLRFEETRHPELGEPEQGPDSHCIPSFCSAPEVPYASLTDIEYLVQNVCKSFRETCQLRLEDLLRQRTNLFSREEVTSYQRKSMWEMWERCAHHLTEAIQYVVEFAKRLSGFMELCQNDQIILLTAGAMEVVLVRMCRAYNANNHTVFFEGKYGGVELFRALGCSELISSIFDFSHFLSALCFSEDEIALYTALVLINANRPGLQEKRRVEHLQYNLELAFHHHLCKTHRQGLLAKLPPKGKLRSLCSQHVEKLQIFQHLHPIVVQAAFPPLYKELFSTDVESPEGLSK
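Drosophila Schneider cells stably carrying a metallothionein-driven Gal4 DBD–ROR gamma fusion and a UAS-Photinus luciferase reporter were exposed to compound for 1 hr, then induced with copper sulfate (700 uM final) for 20 hr at ambient temperature before luminescence reading.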
IL-1B inflam inh: inflammasome signaling inhibition, IL-1 beta readout; THP-1 LPS/ATP IL-1B secretion, AlphaLISA, 16 h; active compounds read low; activity change, % at 57.5 µM; hit rate 4.7% among 360,000; AID 743279; in the data active means activity change below about -50%; inconclusive means mostly about -30% to -49%
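Secreted IL-1B measured by AlphaLISA bead assay after 16 h compound exposure of THP-1 cells; compounds (final up to 57.5 uM) added 1 h before LPS (250 ng/mL) and ATP (1.25 mM) stimulation; lower signal means less secretion.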
Gal4-VP16 FLuc: inhibits Gal4-VP16 luciferase reporter, ROR gamma counter-screen. Drosophila S2 Gal4-VP16 UAS-luciferase, luminescence, 20 h. Potency, µM (highest dose often 53.6 µM), inactives show top-dose activity, negative = inhibition, hits mostly inhibitors. hit rate 3.5% among 310,000;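 further: Gal4-VP16 expression switched on by copper sulfate through the metallothionein promoter; potency means the concentration at half of the fitted maximal effect; nearly all actives have a fitted effect of over 50% in size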
DT40 TDP1 no CPT: qHTS for Inhibitors of human tyrosyl-DNA phosphodiesterase 1 (TDP1): qHTS in cells in absence of CPT; DT40 Tdp1-/- hTDP1 cells, no CPT, ATP luminescence, 48 h; Potency, µM (top dose mostly 46.2 µM), for inactives: at the highest dose activity change, negative = growth inhibition, actives largely listed as inhibitors; hit rate 15% among 420,000; further: potency means the concentration at half of the fitted maximal effect; nearly all actives have a fitted effect of over 55% in size
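Growth of hTDP1-complemented DT40 Tdp1-knockout cells is measured by ATP luminescence after at least 48 hr compound exposure at 37 °C, with DMSO substituting for the 20 nM CPT used in the parallel screen.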
ELG1 DNA repair: ELG1-dependent DNA repair inhibition | HEK293T ELG1-luciferase reporter, luminescence, 16 h; DNA damage induced by 5-fluorouridine | Potency, µM (top dose mostly 46.1 µM), inactives show at the highest dose activity change, negative = inhibition, usual class: inhibitors | hit rate 2.3% among 330,000 | AID 504467; further: potency means the concentration at half of the fitted maximal effect; nearly all actives have a fitted effect of over 55% in size
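Step one: seed 2,000 cells per well. Step two: pin-transfer compound or DMSO alongside 5-fluorouridine. Step three: incubate 16 hr, 37 °C, 5% CO2. Step four: add ONE-Glo, wait 30 min, read luminescence.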
TDP1 cell CPT: growth inhibition of DT40 Tdp1-/-;hTDP1 cells with camptothecin (screen for TDP1 inhibitors); hit rate 12% among 420,000; chicken DT40 Tdp1-/-;hTDP1 cells + 20 nM CPT, ATP luminescence, 48 h; Potency, µM (doses to about 46.2 µM), for inactives: at the top dose activity change, negative = growth inhibition, actives largely listed as inhibitors; further: potency means the concentration at half of the fitted maximal effect; nearly all actives have a fitted effect of over 55% in size
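Chicken DT40 Tdp1-/- cells complemented with human TDP1, 400 cells/well, exposed to compounds plus 20 nM camptothecin for at least 48 h at 37 C; viability read as ATP content by CellTiter-Glo luminescence.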
Numbers without * were called inactive. Unless noted, the call rests on the fitted dose curve; in most records, active means well fitted curve in the direction sought with a large enough effect; inconclusive means small, poorly fitted or top-dose-only effect, or another doubt; inactive means no such curve, though single readings can be large; an effect the other way counts as inactive or inconclusive. On the % scale 0 is the no-effect control and ±100 the full control effect.

How did CCn1c(/C=C/c2ccc(O)cc2)nc2ccccc2c1=O do in these assays?
RORg inh: inconclusive; IL-1B inflam inh: -95.6*; Gal4-VP16 FLuc: -1.1%; DT40 TDP1 no CPT: 25.9µM*; ELG1 DNA repair: inconclusive; TDP1 cell CPT: inconclusive

What do the screens show for `Cc1ccc(NC(=O)C2CCCO2)c(Br)c1` (stereo not given)?
IL-1B inflam inh: 2.6; DT40 TDP1 no CPT: -9.7%; TDP1 cell CPT: -5.3%

What do the screens show for `O=C(NC(=S)NC(c1ccccc1)c1ccncc1)c1ccccc1` (stereo not given)?
RORg inh: 11.2µM*; IL-1B inflam inh: -79.4*; Gal4-VP16 FLuc: inconclusive; DT40 TDP1 no CPT: 11.6µM*; ELG1 DNA repair: 18.4µM*; TDP1 cell CPT: 14.6µM*

Results for O=C(NCc1ccccc1F)C12CC3CC(CC(C3)C1)C2 ?
IL-1B inflam inh: 0.2; DT40 TDP1 no CPT: -26.2%; TDP1 cell CPT: 4.4%

What do the screens show for `Cc1ccc(C)c(CN2C(=O)c3ccccc3S(=O)c3ccc(C(=O)NCCC4=CCCCC4)cc32)c1` (stereo not given)?
DT40 TDP1 no CPT: 16.4µM*; TDP1 cell CPT: 14.6µM*

How did COc1ccc(C(CC(=O)N2CCCC(C)C2)c2c(OC)cc(OC)c3c(-c4ccccc4)cc(=O)oc23)cc1 (stereo not given) do in these assays?
RORg inh: -0.4%; IL-1B inflam inh: -9.9; Gal4-VP16 FLuc: -4.5%; DT40 TDP1 no CPT: 14.6µM*; ELG1 DNA repair: inconclusive; TDP1 cell CPT: inconclusive

Results for COc1ccc(-c2ccc3[nH]c4c(c3c2)CCN2C(=O)[C@@H]([C@H](C)O)[C@@H](N(C)C(=O)Nc3cc(Cl)cc(Cl)c3)C[C@@H]42)cc1 ?
IL-1B inflam inh: inconclusive; DT40 TDP1 no CPT: 14.6µM*; TDP1 cell CPT: 23.1µM*

How did Cc1ccc(Nc2nccc(N(C)c3ccc4c(C)n(C)nc4c3)n2)cc1S(N)(=O)=O do in these assays?
DT40 TDP1 no CPT: 13.3µM*; TDP1 cell CPT: 10.6µM*

How did Nc1ccccc1-c1nc2ccccc2s1 do in these assays?
RORg inh: 12.5%; IL-1B inflam inh: 41.7; Gal4-VP16 FLuc: -1.1%; DT40 TDP1 no CPT: 2.0%; ELG1 DNA repair: inconclusive; TDP1 cell CPT: 10.3%

Results for Cc1ccc(NC(=O)c2cccc(S(=O)(=O)N(C)c3ccccc3)c2)cc1S(=O)(=O)N1CCOCC1 ?
RORg inh: 36.6%; IL-1B inflam inh: 0.0; Gal4-VP16 FLuc: -6.4%; DT40 TDP1 no CPT: 23.1µM*; ELG1 DNA repair: 13µM*; TDP1 cell CPT: 23.1µM*

How did Cn1c(-c2ccccc2)c(C=O)c2ccccc21 do in these assays?
RORg inh: 36.9%; IL-1B inflam inh: -2.4; Gal4-VP16 FLuc: -11.9%; DT40 TDP1 no CPT: -26.8%; ELG1 DNA repair: inconclusive; TDP1 cell CPT: -24.3%

What do the screens show for `O=C(Nc1ccncc1)c1cc(C2CCCCN2C(=O)CCc2ccccc2)on1` (stereo not given)?
IL-1B inflam inh: 1.5; DT40 TDP1 no CPT: inconclusive; TDP1 cell CPT: inconclusive

Results for COc1cccc(Cn2c(CNC(=O)C(C)C)nc3cccnc32)c1 ?
DT40 TDP1 no CPT: 12.7%; TDP1 cell CPT: -9.9%

How did COc1ccc(/C=N/n2c(=S)n(C)c3ccccc32)cc1OC do in these assays?
RORg inh: -25.5%; IL-1B inflam inh: -18.1; Gal4-VP16 FLuc: 5.7%; DT40 TDP1 no CPT: -23.0%; ELG1 DNA repair: -24.6%; TDP1 cell CPT: inconclusive

What do the screens show for `CC1(C)Cc2c(sc(NC(=O)c3ccc4ncsc4c3)c2C(N)=O)C(C)(C)N1`?
RORg inh: inconclusive; IL-1B inflam inh: -215.4*; Gal4-VP16 FLuc: inconclusive; DT40 TDP1 no CPT: inconclusive; ELG1 DNA repair: inconclusive; TDP1 cell CPT: inconclusive

Results for O=C(CN1CCN(C(C(=O)Nc2cc(C(F)(F)F)ccc2Cl)c2ccccc2)CC1)NC1CC1 (stereo not given) ?
IL-1B inflam inh: 0.0; DT40 TDP1 no CPT: inconclusive; TDP1 cell CPT: 20.6µM*

Results for COC1=C(Nc2ccc(O)cc2)C(=O)c2ccccc2C1=O ?
RORg inh: -33.0%; IL-1B inflam inh: -64.2*; Gal4-VP16 FLuc: -26.3%; DT40 TDP1 no CPT: inconclusive; ELG1 DNA repair: -15.3%; TDP1 cell CPT: 4.11µM*

What do the screens show for `O=c1c(O)c(-c2cc(O)c(O)c(O)c2)oc2cc(O)ccc12`?
RORg inh: -29.2%; Gal4-VP16 FLuc: -16.0%

What do the screens show for `C[C@H]1CN([C@@H](C)CO)C(=O)CCCn2cc(nn2)CO[C@@H]1CN(C)C(=O)NC1CCCCC1`?
IL-1B inflam inh: 18.5; DT40 TDP1 no CPT: 10.2%; TDP1 cell CPT: 0.2%

Results for CC1Cc2cc(S(=O)(=O)CCC(=O)Nc3ccc(OC(F)(F)F)cc3)ccc2N1C(=O)C1CC1 (stereo not given) ?
DT40 TDP1 no CPT: 5.8µM*; TDP1 cell CPT: 7.31µM*

Results for O=C(NC(=S)NCc1cccnc1)c1ccccc1 ?
RORg inh: -33.2%; IL-1B inflam inh: 6.8; Gal4-VP16 FLuc: 9.3%; DT40 TDP1 no CPT: 4.7%; ELG1 DNA repair: 5.4%; TDP1 cell CPT: 0.1%

What do the screens show for `O=C(c1ccc2c(c1)OCCO2)N1CCN(c2ccccn2)CC1`?
RORg inh: -9.5%; IL-1B inflam inh: -11.7; Gal4-VP16 FLuc: -5.9%; DT40 TDP1 no CPT: 7.8%; ELG1 DNA repair: -2.0%; TDP1 cell CPT: -0.1%

Results for COc1ccc(NC(=O)c2cccc3c(-c4ccc(O)c(OC)c4)coc23)cc1 ?
IL-1B inflam inh: -1.3; DT40 TDP1 no CPT: 18.4µM*; TDP1 cell CPT: inconclusive

How did COc1ccc(OC)c(NC(=S)N(CCc2c(C)[nH]c3ccccc23)Cc2cccs2)c1 do in these assays?
RORg inh: 8.91µM*; IL-1B inflam inh: -10.1; Gal4-VP16 FLuc: 7.5%; DT40 TDP1 no CPT: inconclusive; ELG1 DNA repair: -20.0%; TDP1 cell CPT: inconclusive

What do the screens show for `Cc1ccc(NC(=O)NCC2CCN(Cc3cccc(Cl)c3)CC2)cc1Cl`?
RORg inh: 20µM*; IL-1B inflam inh: -99.9*; Gal4-VP16 FLuc: -23.9%; DT40 TDP1 no CPT: 16.4µM*; ELG1 DNA repair: inconclusive; TDP1 cell CPT: inconclusive

Results for COC(=O)[C@H](CCSC)NC(=O)c1ccc(NC[C@@H](N)CS)cc1-c1ccccc1 ?
RORg inh: -30.2%; Gal4-VP16 FLuc: -17.7%

Results for O=C1OC(c2ccccc2)=C/C1=C\N1CCOCC1 ?
RORg inh: -29.1%; IL-1B inflam inh: -11.5; Gal4-VP16 FLuc: 16.9%; DT40 TDP1 no CPT: inconclusive; ELG1 DNA repair: inconclusive; TDP1 cell CPT: 23.1µM*

Results for Cc1ccc(S(=O)(=O)NCC(=O)N/N=C/c2ccc(Cl)cc2Cl)cc1 ?
RORg inh: inconclusive; IL-1B inflam inh: inconclusive; Gal4-VP16 FLuc: inconclusive; DT40 TDP1 no CPT: -3.5%; ELG1 DNA repair: -5.3%; TDP1 cell CPT: 5.5%

Results for CC(=O)c1cccc(NC(=O)CCc2nc3cccnc3n2Cc2cccs2)c1 ?
DT40 TDP1 no CPT: -107.2%; TDP1 cell CPT: inconclusive

Bioassay records deposited in PubChem by National Center for Advancing Translational Sciences (NCATS).
